About 7,900 targets were measured; listed, in parts, are those with a hit and a random draw of the rest. About 0.6% of all pairs of compound and target were hits.
compound: c1cn2cc(-c3ccc4cn[nH]c4c3)nc(Nc3ccc(N4CCOCC4)cc3)c2n1 [entospletinib]; assay: log2 fold change, soluble protein after heating vs DMSO (PISA); higher = thermal stabilisation; K562 cells, 10 uM, 30 min; active = over 0.2 and 3.5 SD of the protein, either way, in both replicates (recomputed)
Summary of the method: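 K562 cells at 2×10^6 cells/mL were given 10 μM compound for 30 min. Aliquots then went through 3 min of heating across 48°C-58°C, were pooled, and were extracted in PBS with 0.5% NP-40 at 4°C, and the supernatant after 21,000xg for 90 min was quantified by TMTpro 16plex LC-MS/MS with channel sums equalised. Thermal stability relative to control samples, from duplicates, is given as log2 fold change.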

Chain of UniProt P17980 (P17980 whole entry, looked up): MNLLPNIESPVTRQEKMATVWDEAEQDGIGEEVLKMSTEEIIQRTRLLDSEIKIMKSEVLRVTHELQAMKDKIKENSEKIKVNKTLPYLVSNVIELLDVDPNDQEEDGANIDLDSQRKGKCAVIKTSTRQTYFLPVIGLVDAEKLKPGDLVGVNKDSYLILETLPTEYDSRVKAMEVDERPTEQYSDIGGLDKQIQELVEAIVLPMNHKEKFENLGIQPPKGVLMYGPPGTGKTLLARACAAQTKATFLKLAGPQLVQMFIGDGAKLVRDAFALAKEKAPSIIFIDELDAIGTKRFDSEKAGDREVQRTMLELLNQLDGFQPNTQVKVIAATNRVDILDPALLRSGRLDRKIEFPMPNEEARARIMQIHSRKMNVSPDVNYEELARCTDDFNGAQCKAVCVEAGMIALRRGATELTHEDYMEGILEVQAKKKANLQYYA
Chain of UniProt Q53EL6 (Q53EL6 whole entry, looked up): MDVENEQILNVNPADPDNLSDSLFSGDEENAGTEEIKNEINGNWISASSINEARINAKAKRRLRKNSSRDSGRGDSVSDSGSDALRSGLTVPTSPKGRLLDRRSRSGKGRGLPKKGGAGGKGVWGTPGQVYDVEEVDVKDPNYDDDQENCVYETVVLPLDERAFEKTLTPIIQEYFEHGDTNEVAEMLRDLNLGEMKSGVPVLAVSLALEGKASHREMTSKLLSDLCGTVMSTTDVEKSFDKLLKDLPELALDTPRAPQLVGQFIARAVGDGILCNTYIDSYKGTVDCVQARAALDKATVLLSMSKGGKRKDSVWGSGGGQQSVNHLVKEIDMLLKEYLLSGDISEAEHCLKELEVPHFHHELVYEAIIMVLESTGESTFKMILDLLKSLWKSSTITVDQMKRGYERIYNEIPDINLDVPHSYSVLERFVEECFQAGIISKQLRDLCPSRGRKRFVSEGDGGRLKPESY
Chain of UniProt Q8WUK0 (Q8WUK0 whole entry, looked up): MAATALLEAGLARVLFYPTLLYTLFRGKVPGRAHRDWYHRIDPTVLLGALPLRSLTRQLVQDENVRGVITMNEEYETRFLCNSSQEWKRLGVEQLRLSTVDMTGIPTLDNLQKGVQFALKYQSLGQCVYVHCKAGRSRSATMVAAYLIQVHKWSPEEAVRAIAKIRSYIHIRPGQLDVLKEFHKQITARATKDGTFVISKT
Chain of UniProt Q9H300 (Q9H300 whole entry, looked up): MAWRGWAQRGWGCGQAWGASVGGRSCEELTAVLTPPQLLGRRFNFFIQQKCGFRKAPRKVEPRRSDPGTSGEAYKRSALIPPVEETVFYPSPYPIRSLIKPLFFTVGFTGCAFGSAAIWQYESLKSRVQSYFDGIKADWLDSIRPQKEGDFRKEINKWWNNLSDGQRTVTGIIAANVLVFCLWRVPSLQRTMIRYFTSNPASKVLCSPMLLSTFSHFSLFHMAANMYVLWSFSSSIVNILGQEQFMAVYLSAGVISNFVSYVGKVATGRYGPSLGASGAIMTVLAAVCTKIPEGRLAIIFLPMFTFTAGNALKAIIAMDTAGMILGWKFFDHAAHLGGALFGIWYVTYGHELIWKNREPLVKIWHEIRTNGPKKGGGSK
Chain of UniProt Q9Y244 (Q9Y244 whole entry, looked up): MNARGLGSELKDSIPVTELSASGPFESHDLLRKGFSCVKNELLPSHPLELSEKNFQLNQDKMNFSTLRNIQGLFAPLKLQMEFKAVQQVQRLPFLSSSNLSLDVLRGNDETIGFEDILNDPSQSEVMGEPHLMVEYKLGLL
Chain of UniProt P42785 (P42785 whole entry, looked up): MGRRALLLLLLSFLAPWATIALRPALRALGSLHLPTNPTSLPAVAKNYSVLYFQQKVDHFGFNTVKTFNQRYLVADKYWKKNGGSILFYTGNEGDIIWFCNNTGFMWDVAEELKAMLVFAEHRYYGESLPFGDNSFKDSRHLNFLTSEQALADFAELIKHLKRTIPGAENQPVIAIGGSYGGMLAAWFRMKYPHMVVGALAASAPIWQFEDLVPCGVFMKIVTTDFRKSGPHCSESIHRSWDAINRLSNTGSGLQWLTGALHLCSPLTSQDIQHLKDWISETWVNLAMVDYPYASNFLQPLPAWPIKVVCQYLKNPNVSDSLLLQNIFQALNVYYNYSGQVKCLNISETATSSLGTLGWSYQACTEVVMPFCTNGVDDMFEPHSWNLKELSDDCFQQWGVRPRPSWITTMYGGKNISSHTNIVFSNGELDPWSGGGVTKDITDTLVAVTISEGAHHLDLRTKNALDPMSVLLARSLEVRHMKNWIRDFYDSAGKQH
Chain of UniProt Q8NEB9 (Q8NEB9 whole entry, looked up): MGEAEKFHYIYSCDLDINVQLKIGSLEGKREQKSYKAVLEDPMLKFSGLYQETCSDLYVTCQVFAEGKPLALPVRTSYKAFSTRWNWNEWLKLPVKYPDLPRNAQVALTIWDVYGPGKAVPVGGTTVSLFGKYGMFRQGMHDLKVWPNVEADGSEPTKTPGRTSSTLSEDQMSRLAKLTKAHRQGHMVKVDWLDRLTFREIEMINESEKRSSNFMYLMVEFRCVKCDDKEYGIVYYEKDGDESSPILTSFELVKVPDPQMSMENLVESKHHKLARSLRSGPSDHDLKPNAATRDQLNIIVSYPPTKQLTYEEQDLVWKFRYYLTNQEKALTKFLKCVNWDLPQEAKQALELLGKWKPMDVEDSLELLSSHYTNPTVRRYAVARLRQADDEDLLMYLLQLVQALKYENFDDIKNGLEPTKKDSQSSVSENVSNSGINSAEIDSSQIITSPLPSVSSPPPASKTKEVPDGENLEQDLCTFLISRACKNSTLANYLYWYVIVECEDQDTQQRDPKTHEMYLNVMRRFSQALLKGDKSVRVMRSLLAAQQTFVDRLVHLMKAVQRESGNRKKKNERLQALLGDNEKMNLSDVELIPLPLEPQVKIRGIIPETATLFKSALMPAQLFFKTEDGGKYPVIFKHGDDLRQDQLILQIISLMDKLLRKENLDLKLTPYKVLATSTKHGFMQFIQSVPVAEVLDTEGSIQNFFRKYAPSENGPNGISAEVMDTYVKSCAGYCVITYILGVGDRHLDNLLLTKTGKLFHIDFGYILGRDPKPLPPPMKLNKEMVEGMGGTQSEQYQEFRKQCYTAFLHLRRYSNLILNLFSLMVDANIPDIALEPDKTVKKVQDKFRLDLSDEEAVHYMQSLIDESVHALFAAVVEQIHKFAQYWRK
Chain of UniProt P06454 (P06454 whole entry, looked up): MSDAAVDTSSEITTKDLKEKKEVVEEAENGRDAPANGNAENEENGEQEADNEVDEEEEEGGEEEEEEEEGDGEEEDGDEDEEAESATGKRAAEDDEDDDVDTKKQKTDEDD
Chain of UniProt P50336 (P50336 whole entry, looked up): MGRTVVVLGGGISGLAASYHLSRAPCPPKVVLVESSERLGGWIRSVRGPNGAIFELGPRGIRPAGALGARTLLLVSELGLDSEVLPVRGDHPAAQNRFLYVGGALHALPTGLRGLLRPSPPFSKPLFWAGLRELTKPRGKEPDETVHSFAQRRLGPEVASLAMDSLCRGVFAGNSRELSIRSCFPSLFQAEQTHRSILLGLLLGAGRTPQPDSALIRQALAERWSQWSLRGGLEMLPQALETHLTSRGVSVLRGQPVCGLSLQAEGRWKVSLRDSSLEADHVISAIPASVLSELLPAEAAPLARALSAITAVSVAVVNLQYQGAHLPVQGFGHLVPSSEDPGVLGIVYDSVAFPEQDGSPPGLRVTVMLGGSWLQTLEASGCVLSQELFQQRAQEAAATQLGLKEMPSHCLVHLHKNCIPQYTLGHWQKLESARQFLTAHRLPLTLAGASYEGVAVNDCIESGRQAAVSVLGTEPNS
Chain of UniProt P15735 (P15735 whole entry, looked up): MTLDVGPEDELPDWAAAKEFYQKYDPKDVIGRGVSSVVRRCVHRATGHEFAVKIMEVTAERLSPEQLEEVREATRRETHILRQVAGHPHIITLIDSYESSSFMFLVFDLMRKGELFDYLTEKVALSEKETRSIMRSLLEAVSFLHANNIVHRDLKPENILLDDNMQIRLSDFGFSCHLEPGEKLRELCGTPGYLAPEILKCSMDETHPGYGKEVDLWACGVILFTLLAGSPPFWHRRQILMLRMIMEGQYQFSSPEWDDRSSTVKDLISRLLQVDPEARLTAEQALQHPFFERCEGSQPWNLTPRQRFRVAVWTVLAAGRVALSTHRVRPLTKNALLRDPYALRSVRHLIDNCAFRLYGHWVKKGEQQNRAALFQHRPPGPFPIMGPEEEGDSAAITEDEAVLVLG
Chain of UniProt P78356 (P78356 whole entry, looked up): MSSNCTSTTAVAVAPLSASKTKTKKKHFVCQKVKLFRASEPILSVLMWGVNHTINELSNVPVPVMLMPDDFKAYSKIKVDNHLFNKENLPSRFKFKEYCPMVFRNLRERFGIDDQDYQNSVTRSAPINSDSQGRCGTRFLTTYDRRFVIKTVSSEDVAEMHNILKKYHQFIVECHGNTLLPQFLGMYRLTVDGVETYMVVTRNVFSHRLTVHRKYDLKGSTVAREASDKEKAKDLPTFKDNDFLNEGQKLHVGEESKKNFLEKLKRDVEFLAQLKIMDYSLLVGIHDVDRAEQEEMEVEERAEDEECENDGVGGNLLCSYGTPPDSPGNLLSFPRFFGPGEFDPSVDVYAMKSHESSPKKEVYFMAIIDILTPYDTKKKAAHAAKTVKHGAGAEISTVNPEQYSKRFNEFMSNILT
Chain of UniProt Q14442 (Q14442 whole entry, looked up): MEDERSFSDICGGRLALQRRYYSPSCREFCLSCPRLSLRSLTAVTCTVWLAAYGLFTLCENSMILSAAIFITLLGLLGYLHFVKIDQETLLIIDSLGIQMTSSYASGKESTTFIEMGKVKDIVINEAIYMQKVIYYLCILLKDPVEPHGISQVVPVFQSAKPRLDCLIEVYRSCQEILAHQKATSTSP
Chain of UniProt O96011 (O96011 whole entry, looked up, change not shown): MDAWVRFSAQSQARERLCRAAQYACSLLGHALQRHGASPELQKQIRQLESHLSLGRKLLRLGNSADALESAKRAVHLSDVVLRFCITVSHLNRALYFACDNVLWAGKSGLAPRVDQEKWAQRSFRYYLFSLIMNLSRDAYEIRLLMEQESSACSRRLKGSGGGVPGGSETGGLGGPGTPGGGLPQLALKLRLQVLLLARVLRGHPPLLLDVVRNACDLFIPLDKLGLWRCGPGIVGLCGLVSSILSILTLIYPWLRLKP

log2 fold change, inactive:
PIGH (UniProt Q14442) -0.034
PLK1 (UniProt P53350) -0.022
PJA2 (UniProt O43164) -0.009
PEX11B (UniProt O96011) -0.082
POMP (UniProt Q9Y244) -0.015
PDE2A (UniProt O00408) 0.015
PDCD4 (UniProt Q53EL6) -0.002
POLR2B (UniProt P30876) 0.193
PTMA (UniProt P06454) 0.047
PGGT1B (UniProt P53609) -0.037
PPOX (UniProt P50336) 0.028
PHKA1 (UniProt P46020) 0.063
PKM (UniProt P14618) -0.04
PECAM1 (UniProt P16284) -0.071
PIP4K2B (UniProt P78356) -0.04
PCBP1 (UniProt Q15365) -0.042
PARL (UniProt Q9H300) 0.018
PTPN23 (UniProt Q9H3S7) -0.031
PBK (UniProt Q96KB5) 0.109
PRPF40A (UniProt O75400) 0.057
POLR1A (UniProt O95602) -0.057
PSMC6 (UniProt P62333) 0.01
PELO (UniProt Q9BRX2) 0.05
PRCP (UniProt P42785) -0.062
PSMC3 (UniProt P17980) 0
PHAX (UniProt Q9H814) -0.005
PGGHG (UniProt Q32M88) 0.023
PPM1G (UniProt O15355) 0.094
PSMD1 (UniProt Q99460) -0.012
PYGB (UniProt P11216) -0.156
PRUNE1 (UniProt Q86TP1) 0.029
PRKAA1 isoform 2 (UniProt Q13131) -0.015
PTPMT1 (UniProt Q8WUK0) -0.018
PIK3C3 (UniProt Q8NEB9) 0.039
PHKA2 (UniProt P46019) -0.043
PSMA3 (UniProt P25788) 0.009
PIKFYVE (UniProt Q9Y2I7) 0.003

log2 fold change, active:
PHKG2 (UniProt P15735) -0.279

Source: the supplement of paper PMC10849652
